# Measurements: PubChem BioAssay AID1822 (The Scripps Research Institute Molecular Screening Center, 2009)
# The campaign covered roughly 290,000 compounds. About 3,500 (1.2%) were called active. The full list was thinned out, with actives kept by preference. Values without a mark were called inactive.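 The calls were made as follows: active = inhibition above the campaign mean inhibition over all tested compounds plus 3 SD (cut at about 28% in these data); inactive = the rest.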
# Tested on: M18 aspartyl aminopeptidase (Plasmodium falciparum 3D7)
# Assay: inhibition of P. falciparum M18 aminopeptidase – biochemical, QFRET, recombinant enzyme, primary screen (AID 1822);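 also: 0% = plate median of test compound wells and 100% = 2 mM ZnCl2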
# Details: recombinant PfM18AAP, H-Glu-NHMec fluorogenic cleavage; at 7.35 µM; hits give high values
row,SMILES,inhibition
1,CSc1ccc(S(=O)(=O)N2CCC(C(=O)NCCc3ccccc3)CC2)cc1,0.01%
2,CC(C)Cn1c(=O)c2ccccc2n2c(CCC(=O)NCc3ccccn3)nnc12,-6.62%
3,Cc1ccc(CCC(=O)Nc2ncc(Cc3cc(Cl)ccc3Cl)s2)o1,-7.4%
4,O=C(c1cccc(-n2cccc2)c1)N1CCN(S(=O)(=O)c2ccc(F)cc2)CC1,14.4%
5,COCCNC(=O)C1CCN(C(=O)C2CC(=O)N(c3ccc(C)cc3)C2)CC1 (configuration not stated),-4.37%
6,COc1ccc(CN2CCCC(N3CCc4ccccc4C3)C2)c(O)c1 (configuration not stated),1.47%
7,CC1CN(C(=O)CCC(=O)NCCCN2CCC(Cc3ccccc3)CC2)c2cc(Cl)ccc2O1 (configuration not stated),-5.3%
8,CC(=O)Nc1ccc(Nc2c3ccccc3nc3ccccc23)cc1,4.35%
9,Cc1nc([N+](=O)[O-])nn1C12CC3CC(CC(Br)(C3)C1)C2,13.9%
10,C=CCOc1ccccc1NC(=O)CN1C(=O)CNC1=O,-12.8%
11,Cc1nc2sc(C(=O)c3ccccc3)c(N)c2c2c1CCCC2,1.45%
12,COc1ccc(C(=O)N2CCCN(C)CC2)c(OC)c1,-1.62%
13,CCC1(CC)Cc2ccccc2-c2nc(CCl)[nH]c(=O)c21,2.03%
14,COc1ccc(NC(=O)CN(C)C(=O)CNC(=O)C2CCCCC2)cc1,5.81%
15,O=C(CSc1nc2cccnc2n1Cc1ccccc1)N1CCc2ccccc21,-2.92%
16,O=C(NC(=S)Nc1ccc(S(=O)(=O)N2CCOCC2)cc1)c1ccccc1[N+](=O)[O-],2.44%
17,O=C(CN1C(=O)CSC1=O)N1CCCC(Nc2ccc(F)cc2)C1 (configuration not stated),-12.5%
18,CC(=O)NC(CC(=O)O)c1ccc(F)cc1 (configuration not stated),4.92%
19,Cc1ccccc1Nc1nc(-c2cccnc2)cs1,1.18%
20,O=C(Cc1ccccc1)Nc1ccc(NC(=O)c2cccnc2)cc1,-1.2%
21,CC(C(=O)Nc1ccc(O)c(C(=O)O)c1)N1C(=O)/C(=C/c2cccs2)SC1=S (configuration not stated),30.4% (active)
22,Cc1cc(/C=N/Nc2ccc([N+](=O)[O-])cn2)c(C)n1-c1cccc(C(=O)O)c1,50.7% (active)
23,OC(c1ccc(Cl)cc1)C(CN1CCOCC1)c1ccccc1 (configuration not stated),1.27%
24,Cc1cc(C)nc(Nc2n[nH]c(-c3ccccc3N)n2)n1,-3.26%
25,Cc1ccccc1Nc1nnc(SCC(=O)c2cc3ccccc3o2)s1,28.2% (active)

row,SMILES,inhibition
1,CCOc1ccc(CNC(=O)CCC(=O)N2CCSc3ccccc32)cc1,6.53%
2,Cc1ccc(-n2c(C)nnc2SCC(=O)NC2CC2)cc1,6.7%
3,N#Cc1ccc(C(c2ccc(C#N)cc2)n2cncn2)cc1,51.3% (active)
4,COc1cc(NC(=S)N2CCCC(C)C2)c(OC)cc1Cl (configuration not stated),33.9% (active)
5,OCCN1CCN(c2nnc(-c3ccccc3)c3ccccc23)CC1,4.34%
6,COc1ccccc1CCNC(=O)C1CCN(C(=O)/C=C/c2ccccc2)CC1,-9.1%
7,O=C(N/N=C/c1c[nH]c2ccccc12)c1cc2ccccc2o1,-7.84%
8,C=CCNC(=S)NNc1ncnc2sc3c(c12)CC(C)(C)OC3,30.1% (active)
9,Cc1ccc(C(=O)c2c(NC(=O)c3ccncc3)sc3c2CCCC3)cc1,-11.4%
10,CCCCNc1ccc(C(=O)Nc2cccc(C)n2)cc1[N+](=O)[O-],-6.29%
11,COc1cccc(NC(=O)N2CCC(NC(=O)C(Cc3cccc(C)c3)NC(C)=O)CC2)c1 (configuration not stated),-1.52%
12,O=S(=O)(c1ccc(Cl)cc1)N1CCCN(c2ccc(C(F)(F)F)cn2)CC1,-1.37%
13,CC(=O)NS(=O)(=O)c1ccc2c(c1)Cc1cc(S(=O)(=O)NC(C)=O)ccc1-2,10.3%
14,CC(C)CNC(=O)C(=O)Nc1ccc(N(C)C)cc1,5.25%
15,O=C(Nc1nnc(C2COc3ccccc3O2)o1)c1ccc(F)cc1 (configuration not stated),5.07%
16,ONC(=Nc1ccc(Cl)cc1)c1ccccc1Cl,18.2%
17,NC(=O)C1CCN(C(=O)/C(=C/c2ccco2)NC(=O)c2ccccc2)CC1,35.1% (active)
18,Cc1nccn1CC(=O)N/N=C/c1ccc(O)c(O)c1,59.7% (active)
19,Cc1onc(-c2ccccc2)c1C(=O)NNC(=S)NC(=O)c1ccc(F)cc1,38.2% (active)
20,CN(CC(=O)NCCN1CCOCC1)S(=O)(=O)c1ccc(F)cc1,-0.36%
21,Cc1occc1C(=O)N/N=C/c1ccc(-c2cccc([N+](=O)[O-])c2)o1,9.99%
22,CC1(C)CC(=O)C=C(Nc2ccccc2)C1,-2.72%
23,Cc1nn(-c2ccccc2)c(C)c1NC(=O)COc1ccc(Cl)cc1Cl,-6.26%
24,CC(C)CNC(=O)C(=O)NCC(c1ccc2c(c1)OCO2)N1CCOCC1 (configuration not stated),-5.45%
25,CN(CCC1CCOCC1)C(=O)CC1C(=O)NCCN1Cc1cccc(F)c1 (configuration not stated),6.55%

row,SMILES,inhibition
1,COC(=O)c1ccc(CN2C(=O)NC(c3ccccc3)(c3ccccc3)C2=O)o1,0.97%
2,COc1ccc(C(C)C)cc1S(=O)(=O)Nc1ncn[nH]1,8.59%
3,CCOc1ccccc1-c1cc(C(=O)N/N=C(\C)c2cccnc2)c2ccccc2n1,1.07%
4,Cc1nc2ccccc2nc1N/N=C/c1ccc(O)cc1O,31.6% (active)
5,CC(C)NC(=O)C(=O)N/N=C/c1ccco1,-9.66%
6,Cc1cc(C)nc(NNC2=CC(=O)CC(C)(C)C2)n1,42.9% (active)
7,CCOC(=O)c1cccc(NS(=O)(=O)c2c(C(=O)N3CCCCCC3)c(C)n(C)c2C)c1,0.1%
8,CC1CCN(C(=O)c2ccc3c(c2)NC(=O)CN3)CC1,31.9% (active)
9,CCS(=O)(=O)Nc1ccc(C(=O)NCCSc2ccccc2)cc1,-4.1%
10,O=C(CN1CCOCC1)Nc1cc(Cl)ccc1Cl,1.38%
11,CN1CCN(S(=O)(=O)c2ccc(NC(=S)NC(=O)C3CC3)cc2)CC1,3.06%
12,O=C(Nc1ccccc1)c1ccco1,2.58%
13,O=C(CSc1nc(-c2ccccc2)cs1)Nc1cccc([N+](=O)[O-])c1,1.5%
14,Cn1cccc1C(=O)N1CCc2ccccc2C1,-5%
15,COc1ccc(Cl)cc1S(=O)(=O)N1CCN(CC(=O)C(C)(C)C)CC1,-1.35%
16,CCOc1ccc(S(=O)(=O)NCc2ccc3c(c2)OCO3)cc1C,-10.2%
17,CC(C)CCNC(=O)c1ccc2c(Cl)c3c(nc2c1)CCC3,-8.56%
18,COc1cccc(NC(=S)NCCCN2CCOCC2)c1,-6.09%
19,O=S(=O)(Nc1ccccc1Br)c1cccs1,-3.63%
20,NS(=O)(=O)c1ccc(NC(=S)N2CCCC2)cc1,0.47%
21,CC(=O)c1ccc(N2CCN(CC(O)c3ccccc3)CC2)cc1 (configuration not stated),-0.23%
22,COc1ccc(C(=O)NCc2nnc(SCC(=O)NC3=NCCS3)n2C)cc1,-2.4%
23,COc1ccc(C(=O)Nc2c(N)nc(SCC(=O)Nc3ccc(C(C)=O)cc3)[nH]c2=O)cc1,7.68%
24,Cc1cc(/C=C2\SC(=O)N(C)C2=O)c(C)n1-c1cccc(C(=O)O)c1,7.23%
25,COc1ccc(-c2csc(Nc3ccc(O)cc3)n2)cc1,28.1% (active)

row,SMILES,inhibition
1,COc1ccc(OC)c(/C=N/NC(=O)CSc2nnc(C)n2-c2ccccc2)c1,-0.06%
2,COc1cccc2cc(C(=O)N(C)C)c(=O)oc12,-12.7%
3,O=C(O)c1ccccc1-c1ccccc1C(=O)Nc1ccccc1Br,-9.93%
4,COc1cc(N2C(=O)CSC2=S)cc(OC)c1OC,6.36%
5,Cn1cc[n+](C)c1COc1ccc(C=O)cc1,-14%
6,O=C(Nn1cnnc1)c1cc(Cl)ccc1Cl,54.6% (active)
7,COc1cc(CN2CCCN(C)CC2)c([N+](=O)[O-])cc1OC,13.4%
8,CCC(CC)c1nnc(NC(=O)C2CCN(C(=O)c3ccco3)CC2)s1,31.2% (active)
9,O=C(Cn1nc([N+](=O)[O-])nc1Br)NC1CCCCC1,0.92%
10,CCN1/C(=C/C(=S)Nc2ccccc2)Sc2ccccc21,46.3% (active)
11,CCOC(=O)c1c(/N=C/C2C(=O)CC(C)(C)CC2=O)sc(C)c1C,28.8% (active)
12,CCOC(=O)C1(CCOc2ccccc2)CCN(Cc2ccc(C#CCCO)cc2)CC1,3.95%
13,C/C(=N\NC(=O)c1ccccc1F)c1ccccn1,-8.33%
14,C=CCc1c(C)nc2cc(-c3ccccc3)[nH]n2c1=O,-0.1%
15,Cc1ccc(NNC(=O)c2cccs2)cc1Cl,28.9% (active)
16,COc1cc(S(=O)(=O)Nc2ncn[nH]2)ccc1Cl,51.4% (active)
17,O=[N+]([O-])c1ccc(N2CCN(c3ccc(O)cc3)CC2)c(Cl)c1,36% (active)
18,O=C(O)c1ccccc1-c1ccccc1C(=O)NCCc1ccccc1,0.27%
19,CC(C)(C)NC(=O)C(c1ccncc1)N(C(=O)CNC(=O)c1ccco1)c1ccc2c(c1)OCO2 (configuration not stated),35% (active)
20,Cc1cc(C)nc(-n2nc(C)cc2NC(=O)c2ccc(Br)o2)n1,-3.58%
21,CC(=O)Nc1ccc(S(=O)(=O)Oc2ccc(Br)cc2C(=S)N2CCOCC2)cc1,20.7%
22,C[C@H](NC(=O)c1nc[nH]c1C(=O)NCC(=O)OC(C)(C)C)c1ccccc1,1.03%
